For assay [1], the system named is XIP peptide (Xip251-270) binding. Put plainly: XIP fragment 251-270 binding compounds – biochemical, small-molecule microarray, fluorescence 635/667 nm, 0.1 µg/mL protein, primary screen (AID 1182). The following applies: fluorescent protein binding, 635 nm, higher = more signal, called active from +8 up or from −8 down.
Assay [2] deals with XIP peptide (Xip251-270). Put plainly: compounds binding XIP fragment 251-270 – biochemical, small-molecule microarray, fluorescence 635/667 nm, 0.5 µg/mL protein, primary screen (AID 1183). Particulars: fluorescence 635 nm, higher = more signal.
The nature of assay [3]: blood-stage malaria parasite viability loss – strain 3D7, DAPI fluorescence, 100 nL, primary screen (AID 1184).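 Further: parasites grown inside human red blood cells in medium with human serum.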 The following applies: P. falciparum 3D7 growth, 3 d, higher = more signal.
The target of assay [4] is Homeobox protein Hox-A13 (Mus musculus) (UniProt Q62424). As to the kind of experiment: disruptors of Hoxa13 oligonucleotide interaction – biochemical, fluorescence polarization, labeled oligonucleotide, primary screen (AID 1185). The following applies: Hoxa13:DNA binding, 15 min, higher = more signal, called active from +8 up or from −8 down.
Homeobox protein Hox-A13 (Mus musculus), sequence (Q62424 whole entry, looked up): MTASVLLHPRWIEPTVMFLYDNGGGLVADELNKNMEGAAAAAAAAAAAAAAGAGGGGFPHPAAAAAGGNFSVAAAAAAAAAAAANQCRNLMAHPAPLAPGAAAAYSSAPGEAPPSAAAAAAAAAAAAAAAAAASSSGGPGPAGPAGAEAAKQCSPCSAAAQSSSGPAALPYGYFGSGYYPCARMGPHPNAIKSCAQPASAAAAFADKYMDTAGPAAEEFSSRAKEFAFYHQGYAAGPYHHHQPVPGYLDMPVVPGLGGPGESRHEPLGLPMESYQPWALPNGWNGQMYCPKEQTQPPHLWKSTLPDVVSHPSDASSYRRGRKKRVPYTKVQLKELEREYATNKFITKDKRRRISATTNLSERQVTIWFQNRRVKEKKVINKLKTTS
Assay [5] is described as follows: blockers of DNA damage checkpoint Chk1 activation – imaging, HeLa, hydroxyurea, phospho-Chk1 antibody, percent positive cells, primary screen (AID 1186). The following applies: hydroxyurea-induced phospho-Chk1 immunofluorescence imaging, higher = more signal.
The nature of assay [6]: blockers of DNA damage checkpoint Chk1 activation – imaging, HeLa, hydroxyurea, phospho-Chk1 nuclear intensity, primary screen (AID 1187). The following applies: hydroxyurea-induced phospho-Chk1 immunofluorescence imaging, higher = more signal.

The source made the active and inactive calls. Unless noted, how the calls were made is not given here.

For the molecule `Cc1ccc(S[C@]2(C(=O)NCc3ccccc3)CC(=O)N(Cc3ccccc3Cl)[C@@H]2c2ccc(CO)cc2I)cc1`, the composite z-score in assay [1] is 0.935 (inactive); in assay [2], 0.348. The z-score is -0.496 in assay [3], -1.91 (inactive) in assay [4], 0.0452 (inactive) in assay [5] and 0.0687 (inactive) in assay [6].

For `CC(C)C(=C=CC[C@@H](O)c1ccccc1OCCO)C[C@@H](O)c1ccccn1`, the results for the composite z-score in assay [1] and in assay [2] were 2.26 (inactive) and 0.499, respectively. For the same molecule, the z-score is -1.35 in assay [3], -4.89 (inactive) in assay [4], 0.0231 (inactive) in assay [5] and 0.215 (inactive) in assay [6].

In the case of `C[C@H]1NC(=O)[C@H](Cc2ccccc2)NC(=O)[C@@]23C(=O)N[C@@H](Cc4ccccc4)C2[C@H](C)[C@@]2(C)O[C@H]2C3/C=C/C/C=C\CNC1=O` (stereo partly specified), the composite z-score in assay [1] is -0.325 (inactive); in assay [2], -1.16. Also, the z-score in assay [3] was -1.45; in assay [4], -5.77 (inactive); in assay [5], -0.227 (inactive); in assay [6], 0.0899 (inactive).

Consider `O=C/C=C/c1ccc2c(c1)OCO2`, for which the composite z-score in assay [1] was -0.316 (inactive); in assay [2], -0.232. The z-score in assay [3] was 0.775; in assay [4], 1.04 (inactive); in assay [5], 0.284 (inactive); in assay [6] it was 0.774 (inactive).

With `CCOC(=O)[C@H]1C/C=C/C[C@H](C(=O)OCC)C(=O)O[C@H]2[C@@H](OC)O[C@H](CO)[C@@H](OC(=O)Nc3ccc4c(c3)OCO4)[C@@H]2OC1=O`, the composite z-score was 1.28 (inactive) in assay [1] and 0.832 in assay [2]. The z-score in assay [3] was -1.95; in assay [4], -2.27 (inactive); in assay [5] it was -0.18 (inactive); in assay [6] it was -0.0843 (inactive).

On to `O=C1OCCC/C=C\[C@H]2OC34C=CCN(Cn5nnc6ccccc65)C(=O)[C@H]3N(CCCCCO)C(=O)[C@@H]4C12` (stereo partly specified), for which the composite z-score is 0.145 (inactive) in assay [1] and 0.545 in assay [2]. Besides, the z-score was 0.961 in assay [3], -4.39 (inactive) in assay [4], 0.812 (inactive) in assay [5] and 0.888 (inactive) in assay [6].

As to `COc1ccc([Si](C)(C)[C@H]2[C@H](CCn3cc(CCO)nn3)O[C@@]3(C(=O)N(Cc4ccc(N5CCOC5=O)cc4)c4ccccc43)[C@@H]2C)cc1`, the composite z-score in assay [1] is 0.523 (inactive); in assay [2], 0.866. Moreover, the z-score in assay [3] was -2.38; in assay [4], -4.22 (inactive); in assay [5] it was -1.11 (inactive); in assay [6] it was -0.744 (inactive).

`O=C(O)[C@H]1C[C@H]2C(=O)NCC(=O)N2[C@H]1c1ccc(O)cc1`: the composite z-score in assay [1] was 0.267 (inactive); in assay [2] it was -0.212. The z-score in assay [3] is 0.137; in assay [4] it was -0.43 (inactive); in assay [5], 0.0056 (inactive); in assay [6], 0.0301 (inactive).

As to `NC(=O)NCC#Cc1ccc2c(c1)[C@]1(C(=O)N2)[C@H](C(=O)N2CCCCCCC2)[C@H]2C(=O)O[C@H](c3ccccc3)[C@H](c3ccccc3)N2[C@@H]1c1ccc(OCCO)cc1`, the composite z-score in assay [1] is 0.98 (inactive); in assay [2], 0.246. The z-score in assay [3] is -0.922; in assay [4], -15.8 (active); in assay [5], 0.109 (inactive); in assay [6], 0.309 (inactive).

For the molecule `CCOC(=O)C[C@H]1[C@H](OC(=O)c2ccc(-c3ccccc3)cc2)[C@@H](NC(=O)c2ccc3ccccc3c2)c2cc(OCCCO)ccc2N1C(=O)Cc1ccc(OC)cc1`, the values for the composite z-score in assay [1] and in assay [2] were -0.341 (inactive) and -0.0332, respectively. Moreover, the z-score is -0.884 in assay [3], -1.89 (inactive) in assay [4], -0.192 (inactive) in assay [5] and 0.0873 (inactive) in assay [6].

Turning to `CC(C)Cc1ccc(CN2CC[C@@H](NS(=O)(=O)c3ccccc3)C2)cc1`, the composite z-score is -0.479 (inactive) in assay [1] and 0.0054 in assay [2]. The z-score was -0.438 in assay [3], -4.79 (inactive) in assay [4], -0.853 (inactive) in assay [5] and -1.1 (inactive) in assay [6].

For `C=CC[C@@H](OC(=O)Nc1ccc(OC)cc1)c1ccc(O)c2ccccc12`, the figures for the composite z-score in assay [1] and in assay [2] were 1.08 (inactive) and 0.737, respectively. Moreover, the z-score in assay [3] is -0.166; in assay [4], -0.5 (inactive); in assay [5] it was 0.311 (inactive); in assay [6], 0.626 (inactive).

With `C[N+](C)(C)CCCCCCNC(=O)[C@H]1C[C@H]2C(=O)N3CCC[C@H]3C(=O)N2[C@H]1c1ccc(O)cc1`, the values for the composite z-score in assay [1] and in assay [2] were 1.07 (inactive) and 0.276, respectively. In addition, the z-score was -1.03 in assay [3], 0.0641 (inactive) in assay [4], -0.428 (inactive) in assay [5] and -0.356 (inactive) in assay [6].

For `COc1ccc(CCNC(=O)[C@@]2(Sc3ccc(C)cc3)CC(=O)N(Cc3ccccc3Cl)[C@@H]2c2ccc(CO)cc2I)cc1`, the results for the composite z-score in assay [1] and in assay [2] were 0.259 (inactive) and 0.391, respectively. Also, the z-score in assay [3] is -0.694; in assay [4], -2.24 (inactive); in assay [5] it was 0.351 (inactive); in assay [6] it was 0.606 (inactive).

For the molecule `Cc1cc(C)c(C(O)C2C=CC3C(=O)N(c4ccccc4)C(=O)C3N2Nc2ccc(C#N)cc2)c(C)c1` (stereo unspecified), the composite z-score in assay [1] was 1.69 (inactive); in assay [2] it was 0.432. The z-score in assay [3] was -0.558; in assay [4], 0.783 (inactive); in assay [5] it was 0.0661 (inactive); in assay [6], 0.0947 (inactive).

Regarding `CCCCC(O)C1C=CC2C(=O)N(C3CCCCC3)C(=O)C2N1Nc1ccc(OC)cc1` (stereo unspecified), the composite z-score was 0.222 (inactive) in assay [1] and 0.808 in assay [2]. The z-score in assay [3] is -0.265; in assay [4], -3.58 (inactive); in assay [5], 0.895 (inactive); in assay [6], 0.719 (inactive).

Consider `C[C@]1(C(=O)NCc2ccccc2)c2ccccc2C(=O)N(Cc2ccc(OC(F)(F)F)cc2)[C@H]1c1ccc(CO)cc1`, for which the composite z-score in assay [1] is 0.379 (inactive); in assay [2] it was 0.317. Further, the z-score in assay [3] is -2.01; in assay [4], -3.67 (inactive); in assay [5], -0.347 (inactive); in assay [6] it was -0.341 (inactive).

In the case of `CC(C)c1ccc(NN2C(C(O)c3c(F)cccc3Cl)C=CC3C(=O)N(c4ccccc4)C(=O)C32)cc1` (stereo unspecified), the composite z-score in assay [1] was 0.38 (inactive); in assay [2], 0.748. Moreover, the z-score in assay [3] was -0.668; in assay [4] it was -1.64 (inactive); in assay [5], 0.561 (inactive); in assay [6], 0.539 (inactive).

Consider `COc1ccc(C(O)C2C=CC3C(=O)NC(=O)C3N2Nc2ccccn2)cc1OCc1ccccc1` (stereo unspecified), for which the figures for the composite z-score in assay [1] and in assay [2] were 0.816 (inactive) and -0.0026, respectively. In addition, the z-score in assay [3] is -0.235; in assay [4], -2.68 (inactive); in assay [5] it was 0.682 (inactive); in assay [6], 0.581 (inactive).

As to `CCCN1C(=O)[C@]2(COC(c3ccc(OCCCO)cc3)=N2)Cc2ccccc21`, the composite z-score is 1.71 (inactive) in assay [1] and 0.42 in assay [2]. Further, the z-score in assay [3] was -0.755; in assay [4], -6.01 (inactive); in assay [5], -0.0155 (inactive); in assay [6], 0.239 (inactive).

Turning to `C=CCOC(=O)[C@@H]1[C@H]2C(=O)O[C@H](c3ccccc3)[C@H](c3ccccc3)N2[C@H](c2ccc(OCCOC(=O)[C@@H]3C[C@@H]4C(=O)NCC(=O)N4[C@@H]3c3cccc(OCCO)c3)cc2)[C@@]12C(=O)Nc1ccc(I)cc12`, the composite z-score in assay [1] was 0.567 (inactive); in assay [2], 0.765. Further, the z-score in assay [3] is -1.6; in assay [4], 0.8 (inactive); in assay [5], 1.07 (inactive); in assay [6], 0.783 (inactive).

The values are drawn from PubChem BioAssay.
